Assay results reported in PMC4336329 (PLoS ONE, 2015).
In all, about 310,000 compounds went through this assay and about 14,000 (4.5%) showed an effect of 50% or more. Effects have a minus sign here. This excerpt belongs to a sample that is enriched for strong results.

target: human ether-à-go-go-related gene (hERG) potassium channel (human, UniProt Q12809); assay: primary screen, population patch clamp on CHO cells stably expressing hERG; higher = less effect of the substance
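Note: peak tail current of the secondary pulse compared with the same well before compound.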

human ether-à-go-go-related gene (hERG) potassium channel, sequence (Q12809 whole entry, looked up): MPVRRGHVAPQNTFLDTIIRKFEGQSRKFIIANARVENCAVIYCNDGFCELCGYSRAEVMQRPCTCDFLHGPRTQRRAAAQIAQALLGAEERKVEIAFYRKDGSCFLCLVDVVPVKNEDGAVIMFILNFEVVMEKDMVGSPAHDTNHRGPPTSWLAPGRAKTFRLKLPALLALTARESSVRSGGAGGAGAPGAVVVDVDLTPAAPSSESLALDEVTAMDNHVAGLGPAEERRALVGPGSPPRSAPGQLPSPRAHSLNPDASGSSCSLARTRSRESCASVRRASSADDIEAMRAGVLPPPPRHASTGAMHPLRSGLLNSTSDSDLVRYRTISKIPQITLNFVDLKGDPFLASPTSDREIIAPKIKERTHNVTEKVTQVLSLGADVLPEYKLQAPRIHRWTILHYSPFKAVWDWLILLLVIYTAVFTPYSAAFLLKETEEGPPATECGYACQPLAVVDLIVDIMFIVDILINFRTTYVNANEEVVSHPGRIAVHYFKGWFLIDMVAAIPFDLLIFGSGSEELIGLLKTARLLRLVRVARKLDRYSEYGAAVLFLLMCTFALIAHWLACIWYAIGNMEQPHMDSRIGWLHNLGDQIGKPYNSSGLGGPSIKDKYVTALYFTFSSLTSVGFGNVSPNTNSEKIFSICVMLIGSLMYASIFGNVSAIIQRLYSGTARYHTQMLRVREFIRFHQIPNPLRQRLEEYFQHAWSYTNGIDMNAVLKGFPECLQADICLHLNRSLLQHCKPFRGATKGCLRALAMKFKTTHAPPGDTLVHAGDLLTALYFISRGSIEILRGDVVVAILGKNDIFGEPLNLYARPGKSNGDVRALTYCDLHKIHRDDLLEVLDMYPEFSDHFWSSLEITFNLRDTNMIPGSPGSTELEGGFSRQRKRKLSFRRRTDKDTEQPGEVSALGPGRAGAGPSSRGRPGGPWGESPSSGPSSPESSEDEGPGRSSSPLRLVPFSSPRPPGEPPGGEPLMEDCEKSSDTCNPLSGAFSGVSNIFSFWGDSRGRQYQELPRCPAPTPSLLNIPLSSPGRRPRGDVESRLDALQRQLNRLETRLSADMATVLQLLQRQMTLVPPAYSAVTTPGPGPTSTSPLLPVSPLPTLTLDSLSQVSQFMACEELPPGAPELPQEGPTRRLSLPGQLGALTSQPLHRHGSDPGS

SMILES | hERG current change (%, negative = inhibition) at 10uM [%]
COc1ccc(/C=N/NC(=O)c2ccncc2)cc1CN1CCOCC1 | 3.71
COc1ccc(C(=O)C23CN4CN(CN(C4)C2)C3)cc1 | 4.01
CC1CCCN(Cc2nc3c(c(=O)n(C)c(=O)n3C)n2Cc2c(F)cccc2Cl)C1 (stereo not drawn) | -1.45
CC1C(=O)N2CCCc3cc(S(=O)(=O)N4CCC(C(N)=O)CC4)cc1c32 (stereo not drawn) | 7.24
OCCC1CN(CCCc2ccccc2)CCN1Cc1ccccc1 (stereo not drawn) | -64
O=C(NCc1cccs1)c1cc(S(=O)(=O)N2CCOCC2)c(Cl)cc1Cl | -81.6
O=S(=O)(NC1CCCCC1)c1cccc(-c2nnc(-c3ccccc3)o2)c1 | -36.4
CCc1c(C)nc2ncnn2c1N1CCCC(C(=O)NCCc2ccccc2)C1 (stereo not drawn) | -15.2
COc1ccc(-n2c(SCC(=O)Nc3nccs3)nnc2-c2ccoc2C)cc1 | -80
COc1ccc(C(=O)c2c3ccccc3[n+]([O-])n2CCC(N)=O)cc1 | 13.1
COc1ccc(Cl)cc1C(=O)C1CCCN(Cc2cnc(C)s2)C1 (stereo not drawn) | -38.1
COc1ccccc1N1CCN(C(=O)CN2C(=O)c3ccccc3C2=O)CC1 | 11.9
Cc1ccc(OCCC(=O)Nc2ccc(S(=O)(=O)Nc3cc(C)nc(C)n3)cc2)cc1 | 1.18
O=C(Nc1nc2ccccc2n1CCN1CCCCC1)c1ccc(Cl)cc1 | -13.2
CCN(CC(=O)Nc1ccccc1C(F)(F)F)C(=O)CCOc1ccc(C)cc1 | -13.1
CC(C)N1C(=O)CCC1C(=O)NCCc1ccccc1 (stereo not drawn) | -6.11
CSc1ccc(S(=O)(=O)NCC(=O)OCC(=O)NCc2cccs2)cc1[N+](=O)[O-] | -44.5
OC(COc1ccc(F)cc1Cl)CN1CCC(Cc2ccccc2)CC1 (stereo not drawn) | -84.6
C[C@H]1CCC(=O)N([C@H](CSc2ccc(Br)cc2)Cc2ccccc2)CC1 | 7.31
O=C(COc1ccc2c(c1)CCC2)N1CCN(c2ccc(F)cc2)CC1 | -2.53

SMILES | hERG current change (%, negative = inhibition) at 10uM [%]
N#CC1=C(N)Oc2n[nH]c(-c3ccccc3)c2C12C(=O)Nc1ccccc12 (stereo not drawn) | 17.4
COc1ccc(OC)c(NC(=O)Nc2nnc(N3CCC(C)CC3)s2)c1 | 5.07
CC(=O)c1ccc(OC(=O)C2CSC3(C)CCC(=O)N23)cc1 (stereo not drawn) | 12.4
Cc1c(C(=O)NC2CCCc3ccccc32)oc2ccc(S(=O)(=O)N3CCOCC3)cc12 (stereo not drawn) | -2.45
O=C(O)CNC(=O)/C(=C/c1cccc([N+](=O)[O-])c1)NC(=O)c1ccco1 | -1.47
Cc1ccc(C(=O)CSc2cc(C)[nH]c(=O)n2)cc1 | 6.76
COc1ccc(Cn2c(CCC(=O)Nc3ccccc3)nc3cccnc32)cc1 | -9.7
Cc1sc2nc(C3CC3)nc(N3CCN(C(=O)c4ccc(Cl)cc4)CC3)c2c1C.Cl | -57.1
C[n+]1ccccc1C1CCCC/C1=N\Nc1ccc([N+](=O)[O-])cc1[N+](=O)[O-].[I-] (stereo not drawn) | -11.8
CCn1c(=N)n(CCO)c2ccccc21.Cl | 5.84
COC(=O)[C@@]1(Cc2ccc(F)cc2)[C@H]2c3cc(C(=O)N4CCCC4)n(Cc4ccc(C(F)(F)F)nc4)c3C[C@H]2CN1C(=O)c1ccccc1 | -8.27
O=C(CSc1nc2c(c(=O)n1-c1ccccc1)SCC2)N1CCOCC1 | 5.25
CCOC(=O)c1c(CN2CCOCC2)n(C)c2cc(Br)c(O)c(CN(C)C)c12.Cl | -26.6
CCC(C)N(C(=O)C(F)(F)F)C(C(=O)NC1CCCCC1)c1ccncc1 (stereo not drawn) | 7.62
O=C(CN1CCN(S(=O)(=O)c2ccccc2)CC1)Nc1ccccc1C(=O)c1ccccc1 | -19.4
COCCNc1nc(SC)nc2sc3c(c12)CCN(C)C3 | -71.2
O=C(Nc1ccc2c(c1)OCO2)C1CCN(C(=O)c2ccc(Cl)cc2)CC1 | -73.5
COc1cccc(C(c2nnnn2Cc2ccccc2)N2CCN(C(=O)c3ccco3)CC2)c1OC (stereo not drawn) | -30.2
COc1cccc(CN(C)C(=O)c2cc(S(=O)(=O)NC3CCCCC3)ccc2C)c1OC | -4.41
COc1ccc(CN2CCC(=O)N([C@H](CO)c3ccccc3)CC2)cc1 | 13.3

SMILES | hERG current change (%, negative = inhibition) at 10uM [%]
CCN(CCCNC(=O)c1nn(C)c2c1CS(=O)(=O)c1ccccc1-2)Cc1ccccc1 | -60.3
C/C(=N\Nc1ncc(Cl)cc1Cl)c1ccc(C#N)cc1 | -4.88
C=CCn1c(C)cc(C(=O)COC(=O)c2ccc3c(c2)NC(=O)CS3)c1C | 4.69
CCN(CC(=O)Nc1c(F)cccc1F)C(=O)CCN1C(=O)c2cccc([N+](=O)[O-])c2C1=O | 16.2
COc1ccc(-c2nnc(SCc3nc4ccccc4s3)n2C(C)C)cc1 | -67.7
N#CCCSCc1ccc(OCC(=O)O)cc1 | -1.48
COc1cc(C(c2c(C)[nH][nH]c2=O)c2c(C)[nH][nH]c2=O)ccc1OC(=O)c1cccc([N+](=O)[O-])c1 | 10.4
CN(C)S(=O)(=O)c1cccc(C(=O)NCc2ccco2)c1 | 10.7
Br.CCC(C)N1Cc2ccccc2C1=N (stereo not drawn) | 2.75
COCCNC(=O)Nc1ccc2c(c1)N(C)C(=O)CS2 | 11.5
Cc1ccc(C(=O)N/C(=C\c2ccc(-c3cccc([N+](=O)[O-])c3)o2)C(=O)NCCCN(C)C)cc1 | -67.6
COc1ccc(N2CCN(C(=O)CCC(=O)N3CCOc4ccc(Cl)cc43)CC2)cc1 | -52.8
CC(=O)Oc1ccc2c(C)c(CC(=O)N3CCN(C(=O)C4COc5ccccc5O4)CC3)c(=O)oc2c1C (stereo not drawn) | -69.6
CC(C)(C)[C@H]1CCC(=O)N([C@H](CSc2ccc(Br)cc2)Cc2ccccc2)CC1 | 4.84
Cc1ccc(S(=O)(=O)NC(C(=O)Oc2cc3oc(=O)cc(C)c3cc2Cl)C(C)C)cc1 (stereo not drawn) | -34.3
O=C(CN1CCN(c2cccc(Cl)c2)CC1)NCc1ccccc1 | -15.5
CCC(CC)C(=O)Nc1cc(C(=O)NCCc2ccccc2)ccc1Cl | -8.24
COC(=O)c1c(NC(=O)/C=C/c2ccco2)sc2c1CCC2 | 17.6
Cc1cccc(NC(=O)c2ccccc2OCC(=O)N2CCOCC2)c1C | -6.62
COC(=O)c1sccc1NC(=O)Nc1ccccc1C | 9.22
